Reference: PubChem BioAssay AID504340 (NMMLSC, 2011)
Values joined by “and” are separate entries in the source; they are usually repeats but may differ in a detail not shown here. Equal entries are not always repeated. Active and inactive are the calls of the source.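 Rule for the calls: active = GFP response above 150% of the DMSO control; inconclusive = Under 70 cell events counted for a yeast strain; inactive = the rest.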

assay: yeast TOR pathway CIT2-GFP reporter retest – flow cytometry, third cherry pick, single plex, confirmation (AID 504340);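 note: median GFP fluorescence over all cells with no mother versus daughter split; sample signal as a ratio to the plate DMSO mean so 100% equals DMSO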; details: S. cerevisiae CIT2-GFP strain, 3 h, at 10 µM, stronger effect = higher value

GFP response vs DMSO, inactive:
Cc1cccc(C)c1Nc1ncnc(N)c1[N+](=O)[O-] 103%, O=C(Nc1ccc(-c2nc3ccccc3o2)cc1)c1cccnc1 96.1%, OCCNc1ncnc2ccc(Br)cc12 109%, Cc1cn2c(N)c(C=C3C=C(Cl)C(=O)C(Cl)=C3)c(=O)nc2s1 101%, O=C1c2ccccc2C(=O)c2c1cccc2N(CCO)CCO 92.8%, CCN(CC)C(=O)Oc1ccnc2cc(Cl)ccc12 107%, CC(=O)CC(=O)Nc1ccc(C(N)=O)cc1 106%, CC(C)Nc1ncnc2ccc(Br)cc12 96.1%, Cc1ccc(-c2cc(C(F)F)nc(S(C)(=O)=O)n2)cc1 91.2%, Cc1ccc(NC(=O)O/N=C2\CCCCC2c2ccc([N+](=O)[O-])cc2[N+](=O)[O-])cc1 (centres undefined) 106%, O=C(O)c1ccc(C=NNC(=O)c2cccc3ccccc23)cc1 106%, COc1ccc(OC)c(Nc2nc(NCCC(C)C)nc(N)c2[N+](=O)[O-])c1 103%, O=C(O)CCCCCNc1ncnc2ccc(Br)cc12 106%, Oc1ccc(F)c2cccnc12 101%, Cc1cccc(Nc2cc(=O)[nH]c(=O)[nH]2)c1 94.5%, CSc1ccccc1OCc1cc(C(=O)N2CCN(C)C(c3ccccc3)C2)no1 (centres undefined) 99.3%, CS(=O)(=O)c1nc(-c2ccc(F)cc2)cc(C(F)(F)F)n1 107%, O=C(N/N=C/c1ccccc1O)c1cccc2ccccc12 92.8%, COc1ccc(NC(=O)ON=C2c3ccccc3-c3ccccc32)cc1 109%, Cc1ccc(Nc2cc(=O)[nH]c(=O)[nH]2)cc1C 104%, CC(=O)NC(C)c1cc(Cl)c2cccnc2c1O (centres undefined) 97.7%, CCN(CC)C(=O)Oc1cc(=O)n(C)c2ccccc12 101%, C/C(=C\C(=O)c1ccc(Cl)cc1)Nc1ccc(Br)cc1 104%, COC1=C/C(=C/c2c(N)n3cc(C)sc3nc2=O)C=CC1=O 124%, Nc1ncnc(Nc2cc(Cl)cc(Cl)c2)c1[N+](=O)[O-] 97.7%, CC1=CN2C(=N)/C(=C/c3ccco3)C(=O)N=C2S1 112%, C=CCNc1ncnc2ccccc12 103%, Cc1ccc(C)c(Nc2ncnc(N)c2[N+](=O)[O-])c1 104%, Cc1cccc(Nc2cc(=O)[nH]c(=O)[nH]2)c1C 96.1%, CNc1cccc2c1C(=O)c1ccccc1C2=O 104%, COc1cccc2c(O)cc(=O)n(C)c12 103%, COc1ccc(-c2cc(C(F)(F)F)nc(S(C)(=O)=O)n2)cc1OC 112% and 109%, COc1ccc(OC)c(N/C(C)=C/C(=O)c2ccccc2)c1 99.3%, Nc1c(C(=O)O)ccc2c1C(=O)c1ccccc1C2=O 101%, COc1ccccc1OCc1cc(C(=O)N2CCN(C)C(c3ccccc3)C2)no1 (centres undefined) 103%, C=CCNc1ncnc2ccc(Br)cc12 101%, CC(=O)Nc1ccc(-c2nc3ccccc3o2)cc1 99.3%

GFP response vs DMSO, active:
CNc1nc(N)c([N+](=O)[O-])c(Nc2cccc(Cl)c2)n1 480%, Cc1ccc(NN2C(=O)C=C(c3ccccc3)C2=O)cc1 151%
